# Measurements reported in PubChem BioAssay (EPA / NIEHS).
# Calls of active or inactive are those of the source. How the source made its calls: active means hit-call score of the fitted dose curve at least 0.9, where 1 is the maximum; inactive means score below 0.9.
# Read-out: HGF (gene 3082)
# Test: LTEA_HepaRG_HGF: Life Technologies and Expression Analysis (LTEA) Assay for Hepatocyte Growth Facto (HGF) using HepaRG (AID 2283505)
# Details: mRNA level, 48 h; actives raise or lower the signal
# Protocol: LTEA_HepaRG is a cell based, multiplexed-readout assay that uses HepaRG, a human liver cell line, with measurements taken at 48 hours after chemical dosing on a 96-well plate.LTEA_HepaRG_HGF is one of 102 assay component(s) measured in the LTEA HepaRG cell culture assay. It is a marker of Cell proliferation, survival, death.Data from the assay component LTEA_HepaRG_HGF was analyzed into 1 endpoint. This assay endpoint, LTEA_HepaRG_HGF, was analyzed with bidirectional fitting relative to DMSO as the negative control and baseline of activity. Using a type of inducible reporter, measures of mRNA induction for gain or loss-of-signal activity can be used to understand regulation of transcription factor activity. To generalize the intended target to other relatable targets, this assay endpoint is annotated to the growth factor intended target family, where the subfamily is hepatocyte growth factor.
# A total of 1060 chemcials from the ToxCast library were tested in eight-point concentration-response experiments. Cell culture and cytotoxicity assays were conducted at Thermo Fisher Scientific's Custom Services facility (Madison, WI). A single lot of human HepaRG cells (Thermo Fisher Scientific, Frederick, MD) was used for the cell culture experiments. 96-well format collagen type I coated plates of human HepaRG cells were prepared using established methods. Briefly, cryopreserved HepaRG cells were thawed, plated at a density of approximately 100,000 cells/well in HepaRG Thaw, Plate, and General Purpose media (HPRG770, Thermo Fisher Scientific), and incubated for 48 hours. 0.5% DMSO was selected as vehicle control to balance the requisite need of DMSO in HepaRG cultures to maintain differentiation (for example, baseline metabolism, proportions of hepatocytes vs. cholangiocytes), while enabling further hepatic receptor pathway activation (for example, PXR and CAR) in response to chemical exposure. 48 hours after plating, the culture medium was replaced with HepaRG Serum-Free Incudtion Media. Cells were exposed to each test chemical in duplicate and maintained in CO2 incubators for another 48 hours. Chemical plates were thawed to room temperature and 200x concentrations of treatment groups were prepared. 8-point conentration-reponse curves were made with the highest exposure at 100 uM, followed by half-log dilutions, all in 0.5% DMSO. Each test plate contained variouse controls, induction positive controls (1mM phenobarbital), cytotoxicity positive controls ([…] aflatoxin B1), vehicle controls (0.5% DMSO), and total lysis controls (0.5% DMSO). Cell morphology images were taken using an Essen IncuCyte FLR automated microscope, with six 96-well plates imaged in about 24 minutes. Images were captured and exported and JPEG files. Spent culture media was transfered to black-well plates for the LDH assay, and remaining media was sorted at -80 C for later use. Cells were treated with RLT buffer and frozen until shipped for gene expression analysis. Total RNA was isolated from the cell suspension in 75 uL of Buffer RLT (Qiagen, Germantown, MD 20874) by Quintiles/Expression Analysis (Durham, NC) using a custom isolation procedure. Total RNA from each plate well was transferred to a preamplification plate. Fluidigm's 96.96 Dynamic ArrayTM (Fluidigm, Amsterdam, the Netherlands) technology was used for gene expression analyses by quantitative reverse transcription polymerase chain reaction (qRT-PCR, performed by Quintiles/Expression Analysis, Durham, NC)89. Standard TaqManTM Assays (Applied Biosystems/ThermoFisher Scientific, Foster City, CA) were used to assess the expression of 93 genes selected based on their selectivity and sensitivity to important hepatic receptors known to be modulated by environmental chemicals; importance in human hepatocyte functionality; and hepatotoxicity. […]
Structure (SMILES),AC50,outcome
CCN(C(=O)c1cc(C)cc(OC[C@H](C)Nc2ccncc2)c1)C(C)C,33.8 µM (active),–
O=C(NS(=O)(=O)/C=C/c1ccccc1)c1ccc(F)cc1Cl,–,inactive
C1=CCCC=CCCC=CCC1,–,inactive
O=C(OC[C@H]1O[C@@H](OC(=O)c2cc(O)c(O)c(OC(=O)c3cc(O)c(O)c(O)c3)c2)[C@H](OC(=O)c2cc(O)c(O)c(OC(=O)c3cc(O)c(O)c(O)c3)c2)[C@@H](OC(=O)c2cc(O)c(O)c(OC(=O)c3cc(O)c(O)c(O)c3)c2)[C@@H]1OC(=O)c1cc(O)c(O)c(OC(=O)c2cc(O)c(O)c(O)c2)c1)c1cc(O)c(O)c(OC(=O)c2cc(O)c(O)c(O)c2)c1,15.2 µM (active),–
O=c1n(CC2CO2)c(=O)n(CC2CO2)c(=O)n1CC1CO1 (stereo not given),–,inactive
CCCCCCCCCCCCCCCO,–,inactive
CCc1cc(SCc2sc(-c3ccc(C(F)(F)F)cc3)nc2CN2CCN(c3ccc(OC)cc3)CC2)ccc1OCC(=O)O,7.66 µM (active),–
CCC(C)(C)C(=O)O[C@H]1C[C@@H](C)C=C2C=C[C@H](C)[C@H](CC[C@@H]3C[C@@H](O)CC(=O)O3)[C@H]21,–,inactive
CC(C)=CCCC(C)=CC=O,–,inactive
Nc1cccc(N)c1,–,inactive
Oc1ccc2c(c1)-c1ccccc1C2,–,inactive
COc1ccc(/C=C/S(=O)(=O)NC(=O)c2ccc(C)cc2Cl)cc1,–,inactive
COCCOc1cc2cc(C(=O)NC3CCN(C(C)C)CC3)n(CC(=O)Nc3ccc(Cl)cn3)c2cn1,–,inactive
CC1(C)C(=O)N(Br)C(=O)N1Br,–,inactive
CCn1nc(Cc2ccccc2)cc1C1CCN(C[C@H]2C[C@H](N(C)[C@@H](C(=O)O)C(C)C)C[C@@H]2c2cccc(F)c2)CC1,–,inactive
O=C(O)CCN(C1(C(=O)NO)CCCC1)S(=O)(=O)c1ccc(Oc2ccc(F)cc2)cc1,–,inactive
CCOc1cccc(-n2cc(C(=O)N3CCN(c4cc(C(=O)O)c5ccccc5c4)CC3)nc2-c2ccc(C)cc2)c1,21.1 µM (active),–
NC(=O)NO,–,inactive
O=C1CCC(N2C(=O)c3ccccc3C2=O)C(=O)N1 (stereo not given),–,inactive
CCCCC(CC)COC(=O)CCCCCCCCC(=O)OCC(CC)CCCC (stereo not given),–,inactive

Structure (SMILES),AC50,outcome
CC(C)(O)c1coc(S(=O)(=O)NC(=O)Nc2c3c(cc4c2CCC4)CCC3)c1,–,inactive
CC1=CC(=O)CC(C)(C)C1,–,inactive
CC[C@H](C)C(=O)O[C@H]1C[C@@H](C)C=C2C=C[C@H](C)[C@H](CC[C@@H]3C[C@@H](O)CC(=O)O3)[C@H]21,–,inactive
O=C(O)c1cccc(Oc2ccccc2)c1,–,inactive
Cn1c(=O)cc(Oc2ccc(F)cc2F)c2cnc(NCC(C)(C)O)nc21,–,inactive
Cc1ccc(N)cc1O,–,inactive
Cc1ccc(C)c(O)c1,–,inactive
CC(C)=CCCC(C)CCO (stereo not given),–,inactive
CC(O)CN(CCN(CC(C)O)CC(C)O)CC(C)O (stereo not given),–,inactive
CCCCC(CC)COC(=O)c1ccc(C(=O)OCC(CC)CCCC)cc1 (stereo not given),–,inactive
CCOCCOCCOCCO,–,inactive
CN(C)c1ccc(Cc2ccc(N(C)C)cc2)cc1,–,inactive
O=C(O)CC(O)C(=O)O (stereo not given),–,inactive
CCCN(C1CCN(C(=O)C2CCNCC2)CC1)[C@@H]1CCc2ccc(OC)cc2C1,–,inactive
CC[C@H]1OC(=O)[C@H](C)[C@@H](O[C@H]2C[C@@](C)(OC)[C@@H](O)[C@H](C)O2)[C@H](C)[C@@H](O[C@@H]2O[C@H](C)C[C@H](N(C)C)[C@H]2O)[C@](C)(O)C[C@@H](C)C(=O)[C@H](C)[C@@H](O)[C@]1(C)O,–,inactive
O=c1[nH]c2ccc(S(=O)CCN3CCC(Cc4ccc(F)cc4)CC3)cc2o1 (stereo not given),–,inactive
CCNc1ccccc1,–,inactive
CCOC(=O)c1ccc(C2CCC(NC[C@H](O)COc3ccc(O)c(NS(C)(=O)=O)c3)CC2)cc1 (stereo not given in full),–,inactive
Cc1ccc(O)cc1,–,inactive
CCCC(=O)OCC,–,inactive
